Assay results taken from PubChem BioAssay (NCATS).
Several values for one entry are separate records, joined by “and”; a condition that tells them apart may be missing. Identical values can stand only once. Records with an inconclusive call do not appear. Activity calls are given as the source filed them. Unless noted, calls come from the whole dose curve; as a rule, active = well fitted curve in the direction sought with a large enough effect; inconclusive = small, poorly fitted or top-dose-only effect, or another doubt; inactive = no such curve, though single readings can be large; an effect the other way counts as inactive or inconclusive.

Legend:
[1] = qHTS to identify inhibitors of the type 1 interferon - major histocompatibility complex class I in skeletal muscle: primary screen against the NCATS LOPAC collection (AID 1347405);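 note: lytic HiBiT luminescence reporting HLA-B protein level; % is set by controls: 0 for no effect and ±100 for the full control effect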
How it was run: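 Luminescence from HiBiT fused to endogenous HLA-B in CRISPR-engineered human myoblasts served as the read-out. Cells received 4.0 ng/ml IFN-beta plus compound (seven concentrations, 1:4.3 steps, highest 46 uM final) for 24 hrs before lytic detection.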

[2] = qHTS to identify inhibitors of the type 1 interferon - major histocompatibility complex class I in skeletal muscle: primary screen against the NCATS Pharmaceutical Collection (AID 1347407);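 note: luminescence of HiBiT knocked into endogenous HLA-B as interferon-induced MHC class I level; % is set by controls: 0 for no effect and ±100 for the full control effect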
How it was run: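 Compounds […] were added to CRISPR-engineered HLA-B-HiBiT C25cl48 human myoblasts with 4.0 ng/ml IFN-beta. After 24 hrs at 37 C, cells were lysed and HiBiT luminescence measured.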

[3] = qHTS for inhibitors of adenylyl cyclases using a fission yeast platform: a pilot screen against the NCATS LOPAC library (AID 1347410);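 note: plate controls were DMSO vehicle for no effect and DPI positive control for full effect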
How it was run: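 GFP from fbp1-GFP reporter, read by Acumen laser cytometry, indicates AC inhibition in fission yeast expressing AC9, GNAS and PDE4D2. Cells grown 18 h in the dark at 30C with compounds, final up to 57 uM.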

[4] = target: Protein phosphatase 1D (Homo sapiens) (UniProt O15297); test: RapidFire Mass Spectrometry qHTS Assay for Modulators of WT P53-Induced Phosphatase 1 (WIP1) (AID 1347424);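 note: amount of dephosphorylated VEPPL-S-QETFS peptide product formed by WIP1; series mostly up to about 63 µM; plate controls were DMSO wells for no effect and GSK830371 inhibitor control at 10 µM for full effect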
How it was run: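 10 nM WIP1 + cpd, 1 h RT; + 2 uM VEPPL-pS-QETFS, 5 min RT; stop 0.5% formic acid; labelled product standard 1 uM; RapidFire MS. Buffer 50 mM Tris pH 7.5, 30 mM MgCl2, 1 mM TCEP.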

[5] = target: Protein phosphatase 1D (Homo sapiens) (UniProt O15297); test: Rhodamine-PBP qHTS Assay for Modulators of WT P53-Induced Phosphatase 1 (WIP1) (AID 1347425); note: % of control where 0% means no effect
How it was run: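 WIP1 (5 nM final) was preincubated with compound for 1 hour at room temperature. It then dephosphorylated 10 uM VEPPL-pS-QETFS peptide in Tris-HCl pH 7.5 with 30 mM MgCl2. Released Pi was detected by 10 uM Rh-PBP fluorescence (ex 525/em 598 nm) read at 1-min intervals for 11 min, as delta f1 - f0.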

[6] = Validation qHTS assay for inhibitors of Activation Induced Cytidine Deaminase (AID): UDG Counterscreen signal (AID 1347427); note: 0% is about no effect
How it was run: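 Counterscreen read of UDG activity (2 U/mL, 4/3x) in the FRET deamination format with AID (1 uM, 4/3x), DJC20/DJC23 substrates (250 nM, 4x), 4 h at room temperature. NaOH stop, fluorescence at 560 ex/665 em.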

[7] = target: Single-stranded DNA cytosine deaminase (Homo sapiens) (UniProt Q9GZX7); test: Validation qHTS assay for inhibitors of Activation Induced Cytidine Deaminase (AID): AID signal (AID 1347429); note: % is set by controls: 0 for no effect and ±100 for the full control effect
How it was run: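 Fluorescence at 540 nm excitation and 590 nm emission reports ssDNA cytosine deamination by AID, with UDG in the same well. Compound-treated reactions ran 4 hr at room temperature with DJC20/DJC23 substrate, followed by 30 min NaOH treatment.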

[8] = Primary qHTS for inhibitors of La Crosse Virus (LACV) - induced cell death in SH-SY5Y cells (AID 1508616);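 note: top concentration of the series differs between compounds; 0% = infected DMSO wells and 100% = uninfected DMSO wells; higher means more rescue of cells from virus-induced death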
How it was run: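 Protection against LACV-induced cell death is scored in SH-SY5Y cells exposed to compounds and virus (0.01 MOI) for 6 days. Data normalized to virus-infected DMSO wells and virus-free DMSO wells.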

[9] = target: Calcium and integrin-binding protein 1 (Homo sapiens) (UniProt Q99828); test: Validation qHTS for Identification of Calcium Integrin Binding protein 1 (CIB1) Competitor (AID 1508618); note: % is set by controls: 0 for no effect and ±100 for the full control effect
How it was run: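 Fluorescence polarization with 1 uM CIB1-GST and 100 nM FITC-alphaIIb peptide in HEPES pH 7.4, NaCl, 5 mM CaCl2, Tween20. Compounds at up to 114 uM final, preincubated with protein 15 min; read after 15 min more at RT.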

[10] = target: Calcium and integrin-binding protein 1 (Homo sapiens) (UniProt Q99828); test: Primary qHTS for Identification of Calcium Integrin Binding Protein 1 (CIB1) Competitor (AID 1508620)
How it was run: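 CIB1-GST (1 uM final) and compound incubated 15 min at room temperature before adding FITC-alphaIIb peptide tracer (100 nM final). Competition for binding read by fluorescence polarization (ex 480, em 540) after another 15 min at room temperature.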

[11] = Primary qHTS for small molecule stabilizers of the endoplasmic reticulum resident proteome: Secreted ER Calcium Modulated Protein (SERCaMP) assay (AID 1508630); note: % is set by controls: 0 for no effect and ±100 for the full control effect
How it was run: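 GLuc-SERCaMP-expressing SH-SY5Y cells, pretreated 16 h with compound, are challenged with thapsigargin to empty ER calcium stores; after 4 h, coelenterazine is added directly to the medium and luminescence is imaged.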

[12] = A High-Content qHTS Against Drug Library for the Identification of Small Molecules that Inhibit DYT1 Early Onset Primary Dystonia-Associated Cell Pathology (AID 1645839; calls by dose curve; note: potency is the fitted concentration of half-maximal effect)
How it was run: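 In this high-content image screen, delE TorsinA mislocalization in inducible Flp-In 293 cells is scored as %pathology, with cell count serving as the counterscreen. Compound exposure lasts 48 h under tetracycline induction in reduced-serum medium.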

[13] = target: Cytochrome P450 2C9 (Homo sapiens) (UniProt P11712); test: Cytochrome P450 family 2 subfamily C member 9 (CYP2C9) small molecule antagonists: luciferase biochemical (cell-free) qHTS assay (AID 1645842; active = well fitted curve in the direction sought with a large enough effect in the repeat runs; an effect the other way counts as inactive or inconclusive; note: nearly all actives have a fitted effect of over 55% in size; note: potency is the fitted concentration of half-maximal effect)
How it was run: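 Luminescence, after 20 min with luciferin detection reagent, reflected CYP2C9 turnover during a 1 h NADPH-driven reaction at 37C. Enzyme-substrate mix contained 0.4% bovine serum albumin and was preincubated with compound 10 min at room temperature.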

Papain (Carica papaya) = Papain (Carica papaya) (UniProt P00784); test: Primary qHTS assay for inhibitors of the protease papain (AID 1645873)
[14] = Counterscreen qHTS for small molecule stabilizers of the endoplasmic reticulum resident proteome: GLuc-NoTag assay (AID 1508627);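 note: SH-SY5Y cells given compound then 100 nM thapsigargin to empty ER calcium; series mostly up to about 76 µM; 0% = thapsigargin alone and -100% = DMSO vehicle control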
How it was run: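 Luminescence of Gaussia luciferase secreted into the medium (coelenterazine, 0.07x final, unlysed cells) was the read-out. Human SH-SY5Y neuroblastoma cells constitutively secreting untagged GLuc received compound for 19 h, then 100 nM thapsigargin for 4 h.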

[15] = Cell Viability qHTS for small molecule stabilizers of the endoplasmic reticulum resident proteome (AID 1508629); conditions: cell viability counter-screen, 100 nM thapsigargin for final 4 h
[16] = target: Cytochrome P450 2D6 (Homo sapiens) (UniProt P10635); test: Cytochrome P450 family 2 subfamily D member 6 (CYP2D6) small molecule antagonists: luciferase biochemical (cell-free) qHTS assay (AID 1645840; active = well fitted curve in the direction sought with a large enough effect in the repeat runs; an effect the other way counts as inactive or inconclusive; note: nearly all actives have a fitted effect of over 55% in size; note: potency is the fitted concentration of half-maximal effect)
How it was run: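 P450-Glo luminescent screen: recombinant CYP2D6 enzyme–proluciferin substrate mix preincubated with compound 10 min at room temperature, then NADPH regeneration added for 1 h at room temperature. Detection reagent added for 20 min; luciferin light read as relative luminescence units.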

Sequence of Papain (Carica papaya) (P00784 whole entry, looked up): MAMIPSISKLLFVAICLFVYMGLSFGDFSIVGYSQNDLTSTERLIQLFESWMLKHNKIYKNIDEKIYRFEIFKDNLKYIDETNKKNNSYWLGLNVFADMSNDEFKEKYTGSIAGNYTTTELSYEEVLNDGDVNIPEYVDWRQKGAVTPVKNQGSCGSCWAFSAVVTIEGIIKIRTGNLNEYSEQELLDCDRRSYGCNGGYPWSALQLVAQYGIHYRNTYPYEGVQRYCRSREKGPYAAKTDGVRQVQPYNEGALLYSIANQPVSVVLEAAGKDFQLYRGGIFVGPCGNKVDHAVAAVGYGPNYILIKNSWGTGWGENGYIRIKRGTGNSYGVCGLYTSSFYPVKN
Sequence of Single-stranded DNA cytosine deaminase (Homo sapiens) (Q9GZX7 whole entry, looked up): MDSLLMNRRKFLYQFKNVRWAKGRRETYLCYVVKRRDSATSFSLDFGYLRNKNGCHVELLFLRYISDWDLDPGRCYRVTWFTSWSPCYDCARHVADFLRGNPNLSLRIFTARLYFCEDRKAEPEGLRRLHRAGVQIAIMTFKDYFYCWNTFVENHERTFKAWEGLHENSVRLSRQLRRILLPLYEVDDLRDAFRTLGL
Sequence of Cytochrome P450 2C9 (Homo sapiens) (P11712 whole entry, looked up): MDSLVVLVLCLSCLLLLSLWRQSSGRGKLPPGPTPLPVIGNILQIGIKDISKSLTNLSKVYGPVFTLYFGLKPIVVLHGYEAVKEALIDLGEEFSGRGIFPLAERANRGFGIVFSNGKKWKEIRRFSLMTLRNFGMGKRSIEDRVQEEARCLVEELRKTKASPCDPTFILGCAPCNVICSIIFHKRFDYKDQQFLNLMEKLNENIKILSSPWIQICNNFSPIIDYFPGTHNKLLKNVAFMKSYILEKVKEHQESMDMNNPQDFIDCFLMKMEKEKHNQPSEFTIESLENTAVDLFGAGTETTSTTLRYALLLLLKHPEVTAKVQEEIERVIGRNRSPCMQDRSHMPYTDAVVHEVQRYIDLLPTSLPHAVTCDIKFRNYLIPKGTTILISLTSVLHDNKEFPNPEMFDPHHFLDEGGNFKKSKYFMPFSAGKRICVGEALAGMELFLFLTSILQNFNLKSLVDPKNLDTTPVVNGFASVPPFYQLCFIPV
Sequence of Cytochrome P450 2D6 (Homo sapiens) (P10635 whole entry, looked up): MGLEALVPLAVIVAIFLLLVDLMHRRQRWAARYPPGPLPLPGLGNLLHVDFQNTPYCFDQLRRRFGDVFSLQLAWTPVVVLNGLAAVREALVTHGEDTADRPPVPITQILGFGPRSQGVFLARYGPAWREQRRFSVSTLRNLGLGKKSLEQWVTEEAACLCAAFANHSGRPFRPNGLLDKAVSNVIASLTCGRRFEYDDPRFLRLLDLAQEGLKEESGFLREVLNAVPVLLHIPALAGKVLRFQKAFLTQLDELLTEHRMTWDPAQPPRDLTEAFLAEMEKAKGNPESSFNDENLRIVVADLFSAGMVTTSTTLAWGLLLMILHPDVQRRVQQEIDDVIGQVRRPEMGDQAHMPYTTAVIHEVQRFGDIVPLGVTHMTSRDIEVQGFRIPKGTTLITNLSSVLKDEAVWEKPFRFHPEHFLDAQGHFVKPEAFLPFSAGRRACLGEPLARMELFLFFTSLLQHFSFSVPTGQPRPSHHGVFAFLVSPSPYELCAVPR
Sequence of Calcium and integrin-binding protein 1 (Homo sapiens) (Q99828 whole entry, looked up): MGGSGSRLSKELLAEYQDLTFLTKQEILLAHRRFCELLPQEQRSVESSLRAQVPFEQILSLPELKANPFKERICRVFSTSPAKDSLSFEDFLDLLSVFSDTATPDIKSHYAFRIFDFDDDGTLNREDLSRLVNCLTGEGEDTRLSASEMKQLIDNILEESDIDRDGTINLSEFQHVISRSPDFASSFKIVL
Sequence of Protein phosphatase 1D (Homo sapiens) (O15297 whole entry, looked up): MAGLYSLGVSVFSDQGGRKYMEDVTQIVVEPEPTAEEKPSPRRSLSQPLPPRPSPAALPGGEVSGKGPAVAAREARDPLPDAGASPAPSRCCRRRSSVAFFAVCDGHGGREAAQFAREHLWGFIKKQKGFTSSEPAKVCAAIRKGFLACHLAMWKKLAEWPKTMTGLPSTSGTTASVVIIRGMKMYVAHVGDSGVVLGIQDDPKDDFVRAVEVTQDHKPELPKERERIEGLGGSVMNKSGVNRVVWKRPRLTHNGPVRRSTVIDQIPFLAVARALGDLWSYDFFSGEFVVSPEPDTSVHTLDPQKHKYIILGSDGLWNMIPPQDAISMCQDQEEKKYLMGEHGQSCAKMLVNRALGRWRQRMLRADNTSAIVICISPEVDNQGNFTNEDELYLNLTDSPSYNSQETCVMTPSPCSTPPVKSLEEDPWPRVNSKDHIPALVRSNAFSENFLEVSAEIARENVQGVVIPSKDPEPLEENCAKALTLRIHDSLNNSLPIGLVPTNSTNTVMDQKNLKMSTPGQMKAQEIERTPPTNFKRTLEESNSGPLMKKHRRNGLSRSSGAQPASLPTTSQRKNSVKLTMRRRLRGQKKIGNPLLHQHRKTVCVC

NC(N)=NC(=O)Cc1c(Cl)cccc1Cl
inactive: Potency [1] | Potency [2] | outcome [3] | Potency [4] | outcome [5] | outcome [6] | Potency [7] | Potency [8] | outcome [9] | Potency [10] | Potency [11] | Potency [12] | Potency [13] | Potency (Papain (Carica papaya))

CN(C)C/C=C(/c1ccc(Br)cc1)c1cccnc1
inactive: Potency [1] | Potency [2] | outcome [3] | outcome [5] | outcome [6] | Potency [7] | Potency [8] | outcome [9] | Potency [10] | Potency [14] | max response [15] 4.56% | Potency [13] | Potency (Papain (Carica papaya))

c1cnc(N2CCN(Cc3ccc4c(c3)OCO4)CC2)nc1
inactive: Potency [1] | Potency [2] | outcome [3] | outcome [5] | outcome [6] | Potency [7] | Potency [8] | outcome [9] | Potency [10] | Potency [11] | Potency [12] | Potency (Papain (Carica papaya))
active: Potency [16] 0.871 µM | Potency [13] 11 µM

CN(C)CCOC(=O)COc1ccc(Cl)cc1
inactive: Potency [1] | Potency [2] | outcome [3] | outcome [5] | outcome [6] | Potency [7] | Potency [8] | outcome [9] | Potency [10] | Potency [11] | Potency [13] | Potency (Papain (Carica papaya))

CC(C)[N+](C)(CCOC(=O)C1c2ccccc2Oc2ccccc21)C(C)C
active: Potency [16] 0.309 µM
inactive: Potency [1] | Potency [2] | outcome [3] | Potency [4] | outcome [5] | outcome [6] | Potency [8] | outcome [9] | Potency [10] | Potency [13] | Potency (Papain (Carica papaya))

CSc1ccc(C(=O)c2[nH]c(=O)[nH]c2C)cc1
inactive: Potency [1] | Potency [2] | outcome [3] | Potency [4] | outcome [5] | outcome [6] | outcome [9] | Potency [10] | Potency [11] | Potency [12] | Potency [13] | Potency (Papain (Carica papaya))

CCCCCCCC/C=C\CCCCCCCC(=O)NCc1ccc(O)c(OC)c1
active: Potency [13] 1.1 µM and 1.69 µM
inactive: Potency [1] | Potency [2] | outcome [3] | Potency [4] | outcome [5] | outcome [6] | Potency [8] | outcome [9] | Potency [10] | Potency [11] | Potency [16] | Potency (Papain (Carica papaya))

CCO/C([O-])=N/c1c[n+](N2CCOCC2)no1
inactive: Potency [1] | Potency [2] | outcome [3] | Potency [4] | outcome [5] | outcome [6] | Potency [8] | outcome [9] | Potency [10] | Potency [11] | Potency [16] | Potency [13] | Potency (Papain (Carica papaya))

CN(C)CCCN1c2ccccc2Sc2ccccc21
inactive: Potency [1] | Potency [2] | outcome [3] | Potency [4] | outcome [5] | outcome [6] | Potency [8] | outcome [9] | Potency [10] | max response [15] -13.5% | Potency (Papain (Carica papaya))

O=C(O)CN(CCOCCOCCN(CC(=O)O)CC(=O)O)CC(=O)O
inactive: Potency [1] | activity change, negative = inhibition [2] 1.04% [at 0.727 µM] | outcome [3] | activity change, negative = inhibition [4] 15.2% [at 0.505 µM] | activity change, negative = inhibition [5] -3.01% [at 0.575 µM] | outcome [6] | Potency [8] | outcome [9] | activity change, negative = inhibition [10] 0.103% [at 1.07 µM] | Potency [11] | activity change, negative = inhibition [16] 2.42% [at 0.91 µM] | activity change, negative = inhibition [13] 9.82% [at 0.91 µM] | Potency (Papain (Carica papaya))

Nc1c2c(nc3ccccc13)CCCC2O (centres undefined)
inactive: Potency [1] | Potency [2] | outcome [3] | outcome [5] | outcome [6] | Potency [7] | Potency [8] | outcome [9] | Potency [10] | Potency [11] | Potency [12] | Potency [13] | Potency (Papain (Carica papaya))
active: Potency [16] 15.5 µM

CN1C(=O)CC[C@H]1c1cccnc1
inactive: Potency [1] | Potency [2] | outcome [3] | outcome [5] | outcome [6] | Potency [7] | Potency [8] | outcome [9] | Potency [10] | Potency [11] | Potency [12] | Potency [16] | Potency [13] | Potency (Papain (Carica papaya))

CN(C)CC/C=C1\c2ccccc2COc2ccccc21
inactive: Potency [1] | Potency [2] | outcome [3] | outcome [5] | outcome [6] | Potency [7] | Potency [8] | outcome [9] | Potency [10] | Potency [14] | Potency [13] | Potency (Papain (Carica papaya))
active: Potency [16] 1.95 µM

Fc1ccc(C(c2ccc(F)cc2)N2CCN(C/C=C/c3ccccc3)CC2)cc1
active: Potency [12] 12.6 µM | Potency [13] 7.76 µM
inactive: Potency [1] | Potency [2] | outcome [3] | Potency [4] | outcome [5] | outcome [6] | Potency [8] | outcome [9] | Potency [10] | Potency (Papain (Carica papaya))

C#CCN(C)CCCOc1ccc(Cl)cc1Cl
active: Potency [16] 1.55 µM | Potency [13] 30.9 µM
inactive: Potency [1] | Potency [2] | outcome [3] | Potency [4] | outcome [5] | outcome [6] | Potency [8] | outcome [9] | Potency [10] | Potency [11] | Potency (Papain (Carica papaya))

CC(C)COCC(CN(Cc1ccccc1)c1ccccc1)N1CCCC1 (centres undefined)
inactive: Potency [1] | Potency [2] | outcome [3] | outcome [5] | outcome [6] | Potency [7] | Potency [8] | outcome [9] | Potency [10] | Potency [11] | Potency (Papain (Carica papaya))
active: Potency [16] 0.0347 µM

C[N+](C)(C)CCCCCCCCCC[N+](C)(C)C
inactive: Potency [1] | Potency [2] | outcome [3] | outcome [5] | outcome [6] | Potency [7] | Potency [8] | outcome [9] | Potency [10] | Potency [11] | Potency [12] | Potency [16] | Potency [13] | Potency (Papain (Carica papaya))

CCc1c(C)[nH]c2c1C(=O)C(CN1CCOCC1)CC2 (centres undefined)
inactive: Potency [1] | Potency [2] | outcome [3] | outcome [5] | outcome [6] | Potency [7] | Potency [8] | outcome [9] | Potency [10] | Potency [11] | Potency [12] | Potency (Papain (Carica papaya))

FC(F)(F)c1ccccc1-n1ccnc1
inactive: Potency [1] | Potency [2] | outcome [3] | outcome [5] | outcome [6] | Potency [7] | Potency [8] | outcome [9] | Potency [10] | Potency [11] | Potency [12]
active: Potency [16] 3.47 µM | Potency [13] 13.8 µM
